# Test results: the supplement of paper PMC10849652
# Of roughly 7,900 targets only a part is listed; those with a hit were picked by preference. About 0.6% of all pairs of compound and target were hits. Unmarked numbers belong to inactive results.
# Tests used:
# Assay in all cases: log2 fold change, soluble protein after heating vs DMSO (PISA); higher = thermal stabilisation; K562 cells, 10 uM, 30 min; active = over 0.2 and 3.5 SD of the protein, either way, in both replicates (recomputed)
# [1] = compound: CC[C@@H]1C(=O)N(C)c2cnc(Nc3ccc(C(=O)NC4CCN(C)CC4)cc3OC)nc2N1C1CCCC1
# Summary of the method: (§1)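 Values are thermal stability changes relative to control samples and are taken from duplicates. They are stated as log2 fold changes. Before quantification by TMTpro 16plex LC-MS/MS with equalised channel sums, K562 cells at 2×10^6 cells/mL were treated with 10 μM compound for 30 min, heated in aliquots for 3 min across 48°C-58°C, pooled, extracted in PBS with 0.5% NP-40 at 4°C, and centrifuged at 21,000xg for 90 min to give the soluble supernatant.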
# volasertib = compound: CC[C@@H]1C(=O)N(C)c2cnc(Nc3ccc(C(=O)N[C@H]4CC[C@H](N5CCN(CC6CC6)CC5)CC4)cc3OC)nc2N1C(C)C [volasertib]
# Summary of the method: as §1
# [2] = compound: CC[C@H](C)N1C=C(C2=C(C=C(C=C21)C3=CN=C(C=C3)N4CCNCC4)C(=O)NCC5=C(C=C(NC5=O)C)C)C
# Summary of the method: as §1
# epoxomicin = compound: CC[C@H](C)[C@@H](C(=O)N[C@@H]([C@@H](C)O)C(=O)N[C@@H](CC(C)C)C(=O)[C@]1(CO1)C)NC(=O)[C@H]([C@@H](C)CC)N(C)C(=O)C [epoxomicin]
# Summary of the method: as §1
# [3] = compound: CCn1c(C(=O)N(C2CC2)C2CC2)cc2c3c(ncn3C)c(Nc3cc(C)n(C)n3)nc21
# Summary of the method: as §1
# [4] = compound: CCn1cc(-c2ccnc3[nH]c(-c4cccc(CN(C)C)c4)cc23)c(-c2ccc(NC(=O)N(C)C)cc2)n1
# Summary of the method: as §1
# [5] = compound: CN(C)CC(=O)Nc1ccc2[nH]c(=O)c3ccccc3c2c1
# Summary of the method: as §1
# rosiglitazone = compound: CN(CCOC1=CC=C(C=C1)C[C@H]2C(=O)NC(=O)S2)C3=CC=CC=N3 (racemic) [rosiglitazone]
# Summary of the method: as §1
# [6] = compound: CN1C2=C(C3=C1C(=O)N(N=C3)CC4=CC(=CC=C4)N)SC(=C2)S(=O)C
# Summary of the method: as §1
# [7] = compound: CN1CCC(CNc2ccc3ncc(-c4cccc(OC(F)(F)F)c4)n3n2)CC1
# Summary of the method: as §1
# saracatinib = compound: CN1CCN(CCOc2cc(OC3CCOCC3)c3c(Nc4c(Cl)ccc5c4OCO5)ncnc3c2)CC1 [saracatinib]
# Summary of the method: as §1
# sotrastaurin = compound: CN1CCN(c2nc(C3=C(c4c[nH]c5ccccc45)C(=O)NC3=O)c3ccccc3n2)CC1 [sotrastaurin]
# Summary of the method: as §1
# alvocidib = compound: CN1CC[C@H](c2c(O)cc(O)c3c(=O)cc(-c4ccccc4Cl)oc23)[C@H](O)C1 [alvocidib]
# Summary of the method: as §1
# Tubastatin A = compound: CN1CCc2c(c3ccccc3n2Cc2ccc(C(=O)NO)cc2)C1 [Tubastatin A]
# Summary of the method: as §1
# [8] = compound: CNC(=O)C1=CC=CC=C1NC2=NC(=NC=C2Cl)NC3=C(C=C(C=C3)N4CCOCC4)OC
# Summary of the method: as §1
# defactinib = compound: CNC(=O)c1ccc(Nc2ncc(C(F)(F)F)c(NCc3nccnc3N(C)S(C)(=O)=O)n2)cc1 [defactinib]
# Summary of the method: as §1
# rucaparib = compound: CNCc1ccc(-c2[nH]c3cc(F)cc4c3c2CCNC4=O)cc1 [rucaparib]
# Summary of the method: as §1
# [9] = compound: CNc1nc(-c2ccc3c(N)n[nH]c3c2)cc(N2C[C@@H](C(=O)NC3CCCCC3)CC[C@H]2C)n1
# Summary of the method: as §1
# encorafenib = compound: COC(=O)N[C@@H](C)CNc1nccc(-c2cn(C(C)C)nc2-c2cc(Cl)cc(NS(C)(=O)=O)c2F)n1 [encorafenib]
# Summary of the method: as §1
# [10] = compound: COC(=O)[C@H](CCSC)NC(=O)C1=C(C=C(C=C1)NC[C@H](CS)N)C2=CC=CC=C2
# Summary of the method: as §1
# Sequence of UniProt P45983 (P45983 whole entry, looked up): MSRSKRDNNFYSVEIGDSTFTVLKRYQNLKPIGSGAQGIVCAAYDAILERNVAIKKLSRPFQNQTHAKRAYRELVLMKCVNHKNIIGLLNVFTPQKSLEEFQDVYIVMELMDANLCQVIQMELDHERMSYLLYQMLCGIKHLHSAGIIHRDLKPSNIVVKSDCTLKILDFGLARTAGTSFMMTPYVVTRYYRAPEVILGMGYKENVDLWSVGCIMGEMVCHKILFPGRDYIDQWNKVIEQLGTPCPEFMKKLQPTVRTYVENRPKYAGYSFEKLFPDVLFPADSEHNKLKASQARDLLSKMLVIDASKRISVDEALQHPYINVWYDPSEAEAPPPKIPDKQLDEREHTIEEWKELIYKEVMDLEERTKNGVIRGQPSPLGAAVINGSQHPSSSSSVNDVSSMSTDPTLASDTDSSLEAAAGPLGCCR
# Sequence of UniProt P48449 (P48449 whole entry, looked up): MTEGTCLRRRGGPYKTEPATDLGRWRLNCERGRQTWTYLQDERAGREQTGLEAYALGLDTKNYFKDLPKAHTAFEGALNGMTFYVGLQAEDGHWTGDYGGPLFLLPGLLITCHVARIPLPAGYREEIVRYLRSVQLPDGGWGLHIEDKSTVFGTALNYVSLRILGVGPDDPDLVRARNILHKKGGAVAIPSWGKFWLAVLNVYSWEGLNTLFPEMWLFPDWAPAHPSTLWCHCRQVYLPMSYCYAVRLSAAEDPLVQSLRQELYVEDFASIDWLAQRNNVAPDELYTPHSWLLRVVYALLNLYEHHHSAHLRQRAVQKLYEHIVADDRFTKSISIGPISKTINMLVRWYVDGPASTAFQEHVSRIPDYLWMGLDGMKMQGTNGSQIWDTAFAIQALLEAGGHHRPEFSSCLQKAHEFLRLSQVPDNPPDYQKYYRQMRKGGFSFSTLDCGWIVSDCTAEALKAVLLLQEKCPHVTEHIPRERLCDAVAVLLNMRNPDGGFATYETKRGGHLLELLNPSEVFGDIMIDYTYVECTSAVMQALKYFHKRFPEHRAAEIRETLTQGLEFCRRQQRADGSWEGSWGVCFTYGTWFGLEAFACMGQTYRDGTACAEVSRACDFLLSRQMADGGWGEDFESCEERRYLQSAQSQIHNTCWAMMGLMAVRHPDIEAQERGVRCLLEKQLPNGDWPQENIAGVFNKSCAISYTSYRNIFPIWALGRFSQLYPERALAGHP
# Sequence of UniProt Q16891 (Q16891 whole entry, looked up): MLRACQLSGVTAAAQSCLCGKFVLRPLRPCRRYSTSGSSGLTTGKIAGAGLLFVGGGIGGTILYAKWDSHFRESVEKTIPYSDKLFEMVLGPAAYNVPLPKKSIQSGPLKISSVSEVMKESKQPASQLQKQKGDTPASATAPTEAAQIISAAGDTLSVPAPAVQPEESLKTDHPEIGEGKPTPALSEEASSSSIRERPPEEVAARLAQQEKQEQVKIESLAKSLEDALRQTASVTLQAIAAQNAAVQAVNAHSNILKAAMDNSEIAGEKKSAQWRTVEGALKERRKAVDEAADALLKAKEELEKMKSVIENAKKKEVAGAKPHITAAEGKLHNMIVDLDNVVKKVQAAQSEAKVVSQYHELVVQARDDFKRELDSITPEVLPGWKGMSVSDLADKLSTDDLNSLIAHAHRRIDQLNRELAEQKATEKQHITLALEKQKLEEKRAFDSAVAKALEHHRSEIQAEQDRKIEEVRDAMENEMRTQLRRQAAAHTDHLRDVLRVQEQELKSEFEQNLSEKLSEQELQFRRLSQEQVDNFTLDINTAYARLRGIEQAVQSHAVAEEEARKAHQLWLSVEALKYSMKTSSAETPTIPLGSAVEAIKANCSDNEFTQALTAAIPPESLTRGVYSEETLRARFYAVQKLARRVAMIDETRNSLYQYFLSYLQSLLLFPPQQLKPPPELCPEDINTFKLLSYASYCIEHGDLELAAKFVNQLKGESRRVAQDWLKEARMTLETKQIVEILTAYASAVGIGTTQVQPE
# Sequence of UniProt P43362 (P43362 whole entry, looked up): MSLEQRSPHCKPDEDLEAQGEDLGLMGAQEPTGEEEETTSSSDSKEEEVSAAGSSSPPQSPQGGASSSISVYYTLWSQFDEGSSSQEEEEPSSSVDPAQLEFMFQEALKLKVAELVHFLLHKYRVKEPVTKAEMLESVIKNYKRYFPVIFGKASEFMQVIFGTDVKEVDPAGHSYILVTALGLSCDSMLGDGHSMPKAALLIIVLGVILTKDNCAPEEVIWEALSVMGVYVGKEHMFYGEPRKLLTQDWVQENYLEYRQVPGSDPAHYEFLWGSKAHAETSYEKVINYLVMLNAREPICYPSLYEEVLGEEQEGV
# Sequence of UniProt O60333 (O60333 whole entry, looked up): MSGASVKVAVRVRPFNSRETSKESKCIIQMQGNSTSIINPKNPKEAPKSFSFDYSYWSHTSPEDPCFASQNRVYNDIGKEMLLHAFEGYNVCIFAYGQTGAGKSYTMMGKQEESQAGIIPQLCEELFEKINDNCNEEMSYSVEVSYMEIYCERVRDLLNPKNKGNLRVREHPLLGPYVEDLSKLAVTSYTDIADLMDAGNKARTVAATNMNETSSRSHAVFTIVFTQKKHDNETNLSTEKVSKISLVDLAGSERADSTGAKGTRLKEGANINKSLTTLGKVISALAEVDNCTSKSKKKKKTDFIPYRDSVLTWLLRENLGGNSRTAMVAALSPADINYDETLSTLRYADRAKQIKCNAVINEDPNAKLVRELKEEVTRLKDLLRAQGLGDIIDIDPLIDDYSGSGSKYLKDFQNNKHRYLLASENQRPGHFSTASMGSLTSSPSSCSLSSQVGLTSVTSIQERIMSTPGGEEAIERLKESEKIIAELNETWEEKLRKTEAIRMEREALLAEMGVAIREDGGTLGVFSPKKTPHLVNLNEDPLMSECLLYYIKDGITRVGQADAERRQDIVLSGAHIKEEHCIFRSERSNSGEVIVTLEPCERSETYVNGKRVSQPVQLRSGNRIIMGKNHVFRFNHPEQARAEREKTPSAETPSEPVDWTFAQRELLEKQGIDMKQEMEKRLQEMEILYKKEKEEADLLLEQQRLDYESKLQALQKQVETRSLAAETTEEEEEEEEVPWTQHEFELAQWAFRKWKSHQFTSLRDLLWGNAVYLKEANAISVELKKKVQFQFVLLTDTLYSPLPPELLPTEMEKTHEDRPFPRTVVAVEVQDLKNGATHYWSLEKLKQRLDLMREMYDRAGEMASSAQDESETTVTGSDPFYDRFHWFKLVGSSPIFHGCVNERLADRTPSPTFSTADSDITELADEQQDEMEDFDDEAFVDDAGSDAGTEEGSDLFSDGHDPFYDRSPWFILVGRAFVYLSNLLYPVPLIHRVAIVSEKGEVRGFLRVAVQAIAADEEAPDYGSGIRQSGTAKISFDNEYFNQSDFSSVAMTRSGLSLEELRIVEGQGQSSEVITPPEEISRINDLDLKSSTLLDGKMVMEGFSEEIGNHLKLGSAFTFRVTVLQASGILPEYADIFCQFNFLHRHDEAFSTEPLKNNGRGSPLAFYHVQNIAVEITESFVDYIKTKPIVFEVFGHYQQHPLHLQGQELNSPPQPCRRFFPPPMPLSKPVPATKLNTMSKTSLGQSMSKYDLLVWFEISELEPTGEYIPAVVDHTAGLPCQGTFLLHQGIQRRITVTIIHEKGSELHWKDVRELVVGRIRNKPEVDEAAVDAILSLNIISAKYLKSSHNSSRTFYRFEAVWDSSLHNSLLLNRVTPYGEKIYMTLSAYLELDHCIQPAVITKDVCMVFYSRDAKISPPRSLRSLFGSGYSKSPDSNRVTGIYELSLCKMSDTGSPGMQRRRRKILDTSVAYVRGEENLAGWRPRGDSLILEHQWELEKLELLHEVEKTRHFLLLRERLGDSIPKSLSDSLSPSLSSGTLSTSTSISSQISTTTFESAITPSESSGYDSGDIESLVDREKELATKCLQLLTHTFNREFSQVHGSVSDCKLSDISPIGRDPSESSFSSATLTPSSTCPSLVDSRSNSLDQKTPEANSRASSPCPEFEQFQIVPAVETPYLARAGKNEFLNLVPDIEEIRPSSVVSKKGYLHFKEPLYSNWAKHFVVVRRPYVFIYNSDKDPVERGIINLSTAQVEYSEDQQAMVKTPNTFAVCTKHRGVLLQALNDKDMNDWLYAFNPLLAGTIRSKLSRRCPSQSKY
# Sequence of UniProt Q9BPX6 (Q9BPX6 whole entry, looked up): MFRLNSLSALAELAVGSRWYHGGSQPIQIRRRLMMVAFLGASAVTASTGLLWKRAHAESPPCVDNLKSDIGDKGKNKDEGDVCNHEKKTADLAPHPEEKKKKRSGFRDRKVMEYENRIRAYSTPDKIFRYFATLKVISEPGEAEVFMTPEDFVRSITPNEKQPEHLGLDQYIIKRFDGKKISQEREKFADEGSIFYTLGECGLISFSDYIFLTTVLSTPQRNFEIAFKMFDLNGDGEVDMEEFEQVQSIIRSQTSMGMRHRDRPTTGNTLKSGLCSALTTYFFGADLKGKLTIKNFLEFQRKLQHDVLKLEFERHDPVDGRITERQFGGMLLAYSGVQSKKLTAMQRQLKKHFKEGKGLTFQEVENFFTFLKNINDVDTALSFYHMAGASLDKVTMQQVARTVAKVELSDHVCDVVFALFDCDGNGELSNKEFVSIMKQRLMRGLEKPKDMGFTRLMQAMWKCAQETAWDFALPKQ
# Sequence of UniProt Q6P9B6 (Q6P9B6 whole entry, looked up): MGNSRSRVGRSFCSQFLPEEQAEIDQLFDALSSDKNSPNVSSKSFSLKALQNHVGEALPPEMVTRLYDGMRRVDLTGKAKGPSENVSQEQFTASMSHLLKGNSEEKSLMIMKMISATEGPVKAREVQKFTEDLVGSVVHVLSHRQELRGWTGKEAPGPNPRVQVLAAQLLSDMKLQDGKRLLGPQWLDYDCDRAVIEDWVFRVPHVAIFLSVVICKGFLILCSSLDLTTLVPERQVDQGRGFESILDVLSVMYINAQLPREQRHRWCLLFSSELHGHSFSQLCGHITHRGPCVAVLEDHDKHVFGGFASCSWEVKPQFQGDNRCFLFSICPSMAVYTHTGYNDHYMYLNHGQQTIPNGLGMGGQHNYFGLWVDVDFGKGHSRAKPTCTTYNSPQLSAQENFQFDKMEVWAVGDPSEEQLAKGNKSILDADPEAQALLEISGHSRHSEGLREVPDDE
Target,log2 fold change [1],log2 fold change (volasertib),log2 fold change [2],log2 fold change (epoxomicin),log2 fold change [3],log2 fold change [4],log2 fold change [5],log2 fold change (rosiglitazone),log2 fold change [6],log2 fold change [7],log2 fold change (saracatinib),log2 fold change (sotrastaurin),log2 fold change (alvocidib),log2 fold change (Tubastatin A),log2 fold change [8],log2 fold change (defactinib),log2 fold change (rucaparib),log2 fold change [9],log2 fold change (encorafenib),log2 fold change [10]
MGST3 (UniProt O14880),-0.005,0.048,-0.107,-0.016,0.066,-0.047,-0.017,-0.043,-0.027,0.097,0.037,0.064,0.021,-0.01,-0.029,0.012,-0.027,-0.028,-0.033,0.053
IMMT isoform 2 (UniProt Q16891),-0.043,-0.046,-0.002,-0.052,0.074,-0.031,0.086,-0.009,0.067,0.249,-0.069,-0.036,-0.071,-0.076,0.131,0.029,0.023,-0.111,0.017,0.067
MAP3K4 isoform 2 (UniProt Q9Y6R4),0.141,0.398 (active),-0.013,0.007,0,-0.519 (active),0.013,0.018,-0.018,0.024,0.077,0.034,-0.093,-0.038,0.153,-0.008,0.006,-0.002,-0.023,0.029
MAPK14 isoform 2 (UniProt Q16539),-0.223,-0.398,-0.019,0.02,0.081,0.001,0.039,0.007,-0.029,0.074,0.486,-0.085,-0.021,0.145,0.559,-0.25,0.127,-0.029,0.91 (active),-0.014
KIF1B isoform 4 (UniProt O60333),-0.042,-0.11,0.052,0.039,-0.015,-0.005,0.123,0.059,-0.001,-0.299 (active),-0.033,-0.014,-0.018,0.025,0.016,-0.004,-0.006,-0.097,0.023,-0.016
MICU1 isoform 3 (UniProt Q9BPX6),-0.113,-0.281,0.031,0.026,-0.009,0.008,0.006,-0.01,0.077,-0.369 (active),-0.073,0,0.005,-0.007,-0.054,0.172,0.134,-0.012,0.121,-0.05
LARP1 (UniProt Q6PKG0),0.098,0.071,0.047,-0.034,0.061,0.016,-0.054,0.014,0.131,0.025,-0.023,-0.029,0.12,0.059,0.05,0.089,0.11,0.004,0.039,0.01
MAPK8 isoform 3 (UniProt P45983),-0.112,-0.249,0.003,0.117,-0.036,0.006,0.004,0.095,0.013,-0.054,-0.006,0.052,0.087,0.009,0.942 (active),-0.009,0.031,-0.07,0.029,-0.029
LMBRD2 (UniProt Q68DH5),-0.063,-0.042,-0.012,0.081,-0.007,-0.018,0.002,-0.023,-0.008,-0.362 (active),0.04,0.02,-0.041,-0.032,-0.014,-0.01,0.003,-0.037,0.021,-0.021
MEAK7 (UniProt Q6P9B6),-0.084,-0.473 (active),0.039,0.067,-0.025,-0.03,-0.046,0.103,-0.033,-0.097,0.043,-0.004,-0.056,0.028,-0.088,-0.041,0.008,0.026,0.02,0.088
LSS (UniProt P48449),0.024,0.719 (active),0.074,0.129,-0.056,-0.024,0.055,0.077,-0.025,0.384,0.172,0.016,-0.066,0.103,-0.091,-0.015,0.595 (active),-0.001,0.118,0.074
MAGEA9 (UniProt P43362),-0.11,-0.39 (active),-0.057,-0.044,-0.05,-0.088,0.044,0.038,-0.084,-0.116,0.041,-0.037,-0.346,-0.038,-0.001,-0.175,-0.153,0.015,0.039,-0.082
LPIN1 isoform 7 (UniProt Q14693),0.06,-0.002,0.063,0.098,0.011,-0.045,0.012,0.055,0.008,-0.016,0.003,-0.093,-0.059,0.041,-0.113,-0.03,-0.054,-0.13,0.009,0.035
IRF2BPL (UniProt Q9H1B7),0.01,-0.043,-0.012,0.108,-0.042,-0.023,0.036,0.067,-0.068,-0.018,0.003,-0.044,-0.079,0.053,0.032,-0.038,0.015,-0.045,-0.06,-0.027
JMJD6 isoform 3 (UniProt Q6NYC1),-0.044,-0.306 (active),-0.012,-0.015,-0.037,-0.009,-0.006,0.031,0.006,-0.09,-0.01,-0.018,-0.076,-0.122,0.081,-0.188,0.061,-0.016,0.026,0.035
